Data on 19 compounds can be found in PubChem BioAssay (NCATS).

Values without a mark were called inactive. The call rests on the fitted dose curve; in most records, active means well fitted curve in the direction sought with a large enough effect; inconclusive means small, poorly fitted or top-dose-only effect, or another doubt; inactive means no such curve, though single readings can be large or run the other way.

Galactokinase (Homo sapiens), sequence (P51570 whole entry, looked up): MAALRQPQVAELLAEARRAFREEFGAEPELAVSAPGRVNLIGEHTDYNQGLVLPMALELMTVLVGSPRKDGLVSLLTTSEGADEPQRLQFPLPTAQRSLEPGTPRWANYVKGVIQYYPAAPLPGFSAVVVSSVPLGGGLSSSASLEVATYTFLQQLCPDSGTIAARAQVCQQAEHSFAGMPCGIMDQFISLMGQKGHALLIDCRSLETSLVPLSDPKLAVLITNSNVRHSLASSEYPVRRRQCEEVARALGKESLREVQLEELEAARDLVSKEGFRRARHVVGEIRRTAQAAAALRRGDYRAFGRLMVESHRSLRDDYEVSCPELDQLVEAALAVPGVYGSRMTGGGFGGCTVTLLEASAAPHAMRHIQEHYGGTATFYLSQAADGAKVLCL

The target of the test is Galactokinase (Homo sapiens) (UniProt P51570). Kind of test: qHTS Validation Assay for Inhibitors of Human Galactokinase (GALK) (AID 493189). Further: 0% is about no effect. Conditions: purified human GALK enzyme activity, qHTS 7-point titration; series mostly up to 57.5 µM; activity change, negative = inhibition: at the top concentration. In outline:
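Enzyme activity is inferred from ATP consumption: human GALK phosphorylates galactose (100 uM) using 35 uM ATP for 1 h at room temperature, and luciferase-based Kinase-Glo Plus reports unconsumed ATP.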
Regarding `Nc1nc2c(ncn2COCCO)c(=O)[nH]1`, the “activity change, negative = inhibition” value was 3.42%.
`CCOC(=O)C1=C[C@]2(CC)CCCN3CCc4c(n1c1ccccc41)[C@@H]32`: the “activity change, negative = inhibition” value is 4.44%.
The value for `CNC[C@H](O)c1cccc(O)c1` was 3.31%; that for `Cc1ccc(N(CC2=NCCN2)c2cccc(O)c2)cc1` was 4.22%; that for `NC(=O)c1cnccn1` was -15.5%.
Regarding `O=c1[nH]cnc2[nH]ncc12`, the “activity change, negative = inhibition” value is 4.36%.
Consider `Cc1[nH]c(=O)c(C#N)cc1-c1ccc2nccn2c1`, for which the “activity change, negative = inhibition” value was 4.81%.
For the compound `CC(C)NCC(O)COc1ccc(COCCOC(C)C)cc1` (centres undefined), the “activity change, negative = inhibition” value is 5.89%.
Consider `Nc1nc2ccc(OC(F)(F)F)cc2s1`, for which the “activity change, negative = inhibition” value was -1.42%.
Regarding `CCOC(=O)N1CCC(=C2c3ccc(Cl)cc3CCc3cccnc32)CC1`, the “activity change, negative = inhibition” value is 2.68%.
Consider `Cc1oncc1C(=O)Nc1ccc(C(F)(F)F)cc1`, for which the “activity change, negative = inhibition” value was 1.87%.
As to `CN1CCN(CCCN2c3ccccc3Sc3ccc(C(F)(F)F)cc32)CC1`, the “activity change, negative = inhibition” value was -15%.
Turning to `CCn1cc(C(=O)O)c(=O)c2cc(F)c(N3CCNC(C)C3)c(F)c21` (centres undefined), the “activity change, negative = inhibition” value is 2.5%.
The value for `CCCCNc1cc(C(=O)O)cc(S(N)(=O)=O)c1Oc1ccccc1` was 3.1%; that for `NNCCc1ccccc1` was -11.6%; that for `CC(=O)Oc1ccccc1C(=O)O` was -1.42%.
`NC[C@H](O)c1ccc(O)c(O)c1`: the “activity change, negative = inhibition” value was -2.65%.
`Cc1cn[nH]c1`: the “activity change, negative = inhibition” value was 3.26%.
To `CCCC(CCC)C(=O)O` belongs 2%.
